PubChem BioAssay (NCATS)
Results filed as inconclusive are left out. Unmarked numbers belong to inactive results. Activity calls are given as the source filed them. The call rests on the fitted dose curve; in most records, active means well fitted cell-killing curve with a large enough effect; inconclusive means small, poorly fitted or top-dose-only effect, or effect the other way; inactive means no such curve, though single readings can be large or run the other way.

Key:
[1] = Quantitative High-Throughput drug screen in 47 multiple myeloma cell lines against the NCATS MIPE library collection: OCIMY7_PLB cell viability assay (AID 1918987); further: nearly all actives have a fitted effect of over 65% in size
How it was run: (§1)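 ATP-based CellTiter-Glo luminescence after 48 h drug exposure (37 °C, 5% CO2) of 500 myeloma cells per well. DMSO-only wells set 100% viability, media-only wells 0%; MIPE 4.0 library added by pin tool.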

[2] = Quantitative High-Throughput drug screen in 47 multiple myeloma cell lines against the NCATS MIPE library collection: OPM1_PLB cell viability assay (AID 1918989); further: nearly all actives have a fitted effect of over 40% in size
How it was run: as §1

[3] = Quantitative High-Throughput drug screen in 47 multiple myeloma cell lines against the NCATS MIPE library collection: U266_ATCC cell viability assay (AID 1919864); further: nearly all actives have a fitted effect of over 35% in size
How it was run: as §1

[4] = Quantitative High-Throughput drug screen in 47 multiple myeloma cell lines against the NCATS MIPE library collection: XG6_PLB cell viability assay (AID 1919865); further: nearly all actives have a fitted effect of over 40% in size
How it was run: as §1

[5] = Quantitative High-Throughput drug screen in 47 multiple myeloma cell lines against the NCATS MIPE library collection: XG1_PLB cell viability assay (AID 1919866); further: nearly all actives have a fitted effect of over 35% in size
How it was run: as §1

[6] = Quantitative High-Throughput drug screen in 47 multiple myeloma cell lines against the NCATS MIPE library collection: PE2_PLB cell viability assay (AID 1919869); further: nearly all actives have a fitted effect of over 35% in size
How it was run: as §1

[7] = Quantitative High-Throughput drug screen in 47 multiple myeloma cell lines against the NCATS MIPE library collection: VP6_DJ cell viability assay (AID 1919867); further: nearly all actives have a fitted effect of over 40% in size
How it was run: as §1

[8] = Quantitative High-Throughput drug screen in 47 multiple myeloma cell lines against the NCATS MIPE library collection: OCIMY5_PLB cell viability assay (AID 1918988); further: nearly all actives have a fitted effect of over 65% in size
How it was run: as §1

[9] = Quantitative High-Throughput drug screen in 47 multiple myeloma cell lines against the NCATS MIPE library collection: UTMC2_PLB cell viability assay (AID 1919868); details: CellTiter-Glo ATP luminescence, 48 h; viability (% of DMSO control): at 45.8 µM (top of the series); further: nearly all actives have a fitted effect of over 55% in size
How it was run: as §1

[10] = Quantitative High-Throughput drug screen in 47 multiple myeloma cell lines against the NCATS MIPE library collection: SKMM1_PLB cell viability assay (AID 1919863); details: SKMM1 myeloma viability, CellTiter-Glo ATP, 48 h; viability: stronger effect = lower value; further: nearly all actives have a fitted effect of over 35% in size
How it was run: as §1
Potency means the concentration at half of the fitted maximal effect.

For `Cc1[nH]c(=O)c(C#N)cc1-c1ccc2nccn2c1`, the Potency [1] was “inactive”, the Potency [2] was “inactive” and the Potency [3] was “inactive”. The Potency [4] was “inactive”, the Potency [5] was “inactive” and the Potency [6] was “inactive”.

For `CC1(C)CNc2cc(NC(=O)c3cccnc3NCc3ccncc3)ccc21`, the Potency [1] was 0.372 µM (active), the Potency [2] was “inactive” and the Potency [4] was 0.372 µM (active). For the same compound, the Potency [7] was 1.66 µM (active).

With `Cc1ccnc(NS(=O)(=O)c2ccc(NC(=O)Nc3ccc(S(=O)(=O)Nc4nccc(C)n4)cc3)cc2)n1` the Potency [1] was 23.5 µM (active), the Potency [2] was 18.7 µM (active) and the Potency [4] was 4.18 µM (active). The Potency [7] was 2.64 µM (active).

For `NS(=O)(=O)c1cc2c(cc1Cl)NC=NS2(=O)=O`, the Potency [1] was “inactive”, the Potency [8] was “inactive” and the Potency [3] was “inactive”. The Potency [7] was “inactive” and the Potency [6] was “inactive”.

With `C[C@]1(c2nc3c(C(N)=O)cccc3[nH]2)CCCN1` the Potency [1] was 5.26 µM (active) and the Potency [2] was “inactive”.

In the case of `O=c1ncn2nc(Sc3ccc(F)cc3F)ccc2c1-c1c(Cl)cccc1Cl`, the Potency [1] is reported as 16.6 µM (active), the Potency [2] is reported as 16.6 µM (active) and the Potency [3] is reported as 20.9 µM (active). For the same compound, the Potency [4] was 13.2 µM (active), the Potency [7] was 9.35 µM (active) and the Potency [6] was 3.72 µM (active).

In the case of `Cc1cc(SCc2sc(-c3ccc(C(F)(F)F)cc3)nc2C)ccc1OCC(=O)O`, the Potency [1] is reported as 20.9 µM (active), the Potency [8] is reported as 3.72 µM (active) and the Potency [4] is reported as “inactive”.

With `CCOc1cc(C=C2C(=O)N(c3ccccc3)N=C2C)cc(Cl)c1OCC(=O)OC` the Potency [1] was 3.72 µM (active) and the Potency [2] was 23.5 µM (active).

With `COc1ccc(C2=N[C@H](c3ccc(Cl)cc3)[C@H](c3ccc(Cl)cc3)N2C(=O)N2CCNC(=O)C2)c(OC(C)C)c1` the Potency [1] was 8.33 µM (active), the Potency [8] was 18.7 µM (active) and the Potency [3] was 20.9 µM (active). The Potency [4] was 2.64 µM (active).

For `CCn1c(-c2nonc2N)nc2c(C#CC(C)(C)O)ncc(OC[C@H]3CCCNC3)c21`, the Potency [1] was 8.33 µM (active), the Potency [2] was 0.148 µM (active) and the Potency [3] was 23.5 µM (active). For the same compound, the Potency [4] was 18.7 µM (active), the Potency [7] was 14.8 µM (active) and the Potency [9] was 0.059 µM (active). For the same compound, the Potency [6] was 9.35 µM (active).

With `N=c1nc(N2CCCCC2)cc(N)n1O` the Potency [1] was 37.2 µM (active), the Potency [2] was 16.6 µM (active) and the Potency [3] was “inactive”. The Potency [4] was 23.5 µM (active) and the Potency [5] was 26.4 µM (active).

In the case of `CCn1c(-c2nonc2N)nc2cnc(Oc3cccc(NC(=O)c4ccc(OCCN5CCOCC5)cc4)c3)cc21`, the Potency [1] is reported as 2.35 µM (active), the Potency [2] is reported as 16.6 µM (active) and the Potency [4] is reported as 20.9 µM (active). The Potency [7] was 8.33 µM (active), the Potency [9] was 0.935 µM (active) and the Potency [6] was 10.5 µM (active).

In the case of `CNC(=O)c1ccc(C)c(-n2c(C)cc(OCc3ccc(F)cc3F)c(Br)c2=O)c1`, the Potency [1] is reported as 8.33 µM (active), the Potency [2] is reported as 13.2 µM (active) and the Potency [3] is reported as “inactive”. The Potency [4] was 16.6 µM (active), the Potency [5] was 6.62 µM (active) and the Potency [7] was 16.6 µM (active).

For `CN(C)c1ccc(C2Nc3ccc4ccccc4c3C3=C2C(=O)CC(C)(C)C3)cc1Br` (configuration not stated), the Potency [1] was 0.935 µM (active), the Potency [8] was 23.5 µM (active) and the Potency [3] was “inactive”. For the same compound, the Potency [6] was 5.26 µM (active).

With `Nc1nc2[nH]cc(CCc3ccc(C(=O)N[C@@H](CCC(=O)O)C(=O)O)cc3)c2c(=O)[nH]1` the Potency [1] was “inactive”, the Potency [2] was 2.96 µM (active) and the Potency [4] was “inactive”. For the same compound, the Potency [5] was “inactive” and the Potency [6] was “inactive”.

For `Cc1cc(-c2ccc(CC(=O)Nc3ccc(-c4cccnc4)cc3)cc2)ccn1`, the Potency [1] was 23.5 µM (active), the Potency [8] was 16.6 µM (active) and the Potency [2] was 20.9 µM (active). The Potency [5] was 18.7 µM (active) and the Potency [7] was 11.8 µM (active).

In the case of `Nc1nccc(-c2ccc3noc(-c4ccc(Cl)cc4)c3c2)n1`, the Potency [1] is reported as 20.9 µM (active), the Potency [8] is reported as 18.7 µM (active) and the Potency [2] is reported as “inactive”. The Potency [4] was 2.64 µM (active), the Potency [5] was 3.72 µM (active) and the Potency [9] was “inactive”.

In the case of `CCCS(=O)(=O)Nc1ccc(F)c(C(=O)c2c[nH]c3ncc(-c4ccc(Cl)cc4)cc23)c1F`, the Potency [1] is reported as 5.9 µM (active), the Potency [8] is reported as 13.2 µM (active) and the Potency [3] is reported as 5.26 µM (active). The Potency [4] was 2.96 µM (active), the Potency [5] was 7.43 µM (active) and the Potency [7] was 18.7 µM (active). For the same compound, the Potency [9] was 14.8 µM (active) and the Potency [6] was 11.8 µM (active).

In the case of `CC(C)(N)C(=O)N[C@H](COCc1ccccc1)C(=O)N1CCC2(CC1)CN(S(C)(=O)=O)c1ccccc12`, the Potency [8] is reported as 16.6 µM (active).

For `O=C(Nc1cccnc1)N1CCC(Cc2cccc(Oc3ccc(C(F)(F)F)cn3)c2)CC1`, the Potency [8] was 18.7 µM (active), the Potency [2] was 18.7 µM (active) and the Potency [3] was 18.7 µM (active). For the same compound, the Potency [4] was 14.8 µM (active), the Potency [7] was 10.5 µM (active) and the Potency [9] was 14.8 µM (active). The Potency [6] was 16.6 µM (active).

In the case of `Clc1cccc(Cl)c1NC1=NCCN1`, the Potency [8] is reported as “inactive”, the Potency [2] is reported as “inactive” and the Potency [3] is reported as “inactive”. For the same compound, the Potency [4] was “inactive”, the Potency [5] was “inactive” and the Potency [7] was 5.26 µM (active). The Potency [6] was “inactive”.

For `Cc1cn[nH]c1`, the Potency [8] was 0.0093 µM (active), the Potency [2] was 1.66 µM (active) and the Potency [10] was 0.0662 µM (active). The Potency [3] was 0.662 µM (active), the Potency [4] was 0.296 µM (active) and the Potency [5] was 1.05 µM (active). For the same compound, the Potency [7] was 0.0935 µM (active) and the Potency [6] was 4.69 µM (active).

With `CN(C(=O)c1ccc(F)cc1C(F)(F)F)C1CCN(c2nnc(-c3ccnn3C)c3ccccc23)CC1` the Potency [1] was 0.372 µM (active), the Potency [2] was “inactive” and the Potency [5] was 13.2 µM (active). The Potency [7] was 16.6 µM (active) and the Potency [6] was 18.7 µM (active).

In the case of `CC(C)(C)NCC(O)c1ccc(O)c(CO)c1` (configuration not stated), the Potency [8] is reported as 0.0148 µM (active), the Potency [2] is reported as “inactive” and the Potency [3] is reported as “inactive”. For the same compound, the Potency [4] was “inactive”, the Potency [5] was “inactive” and the Potency [9] was “inactive”.
